Assay outcomes (PubChem)
B2AR ag: beta2AR agonists driving receptor internalization, primary screen, cell-based, FAP fluorogen, flow cytometry; AID 504454, 2011; response, % (concentration not given with the values); Beta-2 adrenergic receptor (Homo sapiens), P07550; Am2.2-beta2AR cells; actives 0.43% (n = 340,000);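 active means response above a set limit, near 3 SD of response in nonfluorescent compounds, cut at about 42% in these data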
Target sequence (P07550 whole entry, looked up): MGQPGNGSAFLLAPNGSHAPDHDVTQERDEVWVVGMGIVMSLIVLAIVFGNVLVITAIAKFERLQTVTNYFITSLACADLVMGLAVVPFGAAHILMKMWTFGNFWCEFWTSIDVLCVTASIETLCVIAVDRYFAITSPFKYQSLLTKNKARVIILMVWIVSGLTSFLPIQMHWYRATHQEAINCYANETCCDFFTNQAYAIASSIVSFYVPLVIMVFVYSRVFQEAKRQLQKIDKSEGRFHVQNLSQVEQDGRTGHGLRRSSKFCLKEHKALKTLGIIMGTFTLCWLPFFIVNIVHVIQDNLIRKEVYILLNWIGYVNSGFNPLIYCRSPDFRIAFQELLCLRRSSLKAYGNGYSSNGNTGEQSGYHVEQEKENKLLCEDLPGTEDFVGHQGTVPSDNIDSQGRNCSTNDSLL
Exocytosis inh: LAMP-1 surface exposure blockers, TALL-104 cells – cell-based, flow cytometry, MLPCN library, primary screen | actives 0.66% (n = 360,000) | inhibition, % at 10 µM | TALL-104 LAMP-1 surface exposure; cells stimulated with thapsigargin and PMA;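 active means inhibition above about 55%, limit read from the data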
HTR2A ag: mouse Htr2a agonists via beta-arrestin recruitment, primary screen, cell-based, luminescence. activation, % at 7.6 µM. actives 0.66% (n = 360,000). CHO-K1 mHTR2A beta-arrestin complementation; percent of 30 µM serotonin response. 5-hydroxytryptamine receptor 2A (Mus musculus), P35363;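 active means activation above a run cutoff, the mean activation of all tested compounds plus 3 SD, cut at about 14% in these data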;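 further: 0% = plate median of compound wells and 100% = 30 µM serotonin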
NTR1 agonist: agonists of human NTR1, primary screen, imaging, U2OS cells, beta-arrestin-GFP, high content | NTR1-U2OS beta-arrestin-GFP spot imaging, agonist mode | activation, % at 20 µM | actives 0.17% (n = 330,000) | AID 493036, 2011;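 active means activation at or above 40% of the spot to cytoplasm intensity ratio, with at least 20 cells analyzed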;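 further: 0% = DMSO without peptide and 100% = 100 nM NTR1 peptide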
ABHD5 PLIN5 PPI: ABHD5-PLIN5 interaction inhibitors, primary screen, cell lysate, split luciferase complementation, luminescence; Split G. princeps luciferase complementation, 4 h; inhibition, % at 4 µM; AID 602281, 2012; actives 0.78% (n = 360,000); Perilipin-5 (Homo sapiens) + 1-acylglycerol-3-phosphate O-acyltransferase ABHD5 (Homo …;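 active means inhibition above the mean inhibition across every tested compound plus 3 SD, cut at about 22% in these data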;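 further: 0% = DMSO only wells and the 100% control is not disclosed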
Active calls of the source: *; x = no result given. Sampled rows, rich in hits. Any-hit rate of the full collection: about 2.3%.

SMILES	B2AR ag	Exocytosis inh	HTR2A ag	NTR1 agonist	ABHD5 PLIN5 PPI
Cc1cc(C(=O)Nc2cccnc2)on1	1	-4	15*	-3	3
O=C(CSc1nnc2c(n1)[nH]c1ccccc12)NCc1ccccc1F	-10	11	15*	2	3
CC(=O)Nc1ccc(NC2=Nc3ccccc3N3C2=Nc2c(c(C)nn2-c2ccccc2)C3c2ccccc2)cc1 (stereo not drawn)	5	58*	14	4	-4
COC(=O)c1ccccc1NC1=C/C(=N\S(=O)(=O)c2ccc(C(=O)O)cc2)c2ccccc2C1=O	61*	-11	4	0	-12
O=C(/C(=N\Nc1ccccc1)Sc1nnnn1-c1ccccc1)c1ccccc1	0	1	7	4	-6
Cc1ccccc1-n1ncc2c1CC(C)(C)CC2NC(=O)CCC(F)(F)F (stereo not drawn)	-4	2	0	2	-2
COC(=O)C1CCN(C(=O)c2oc3c(Cl)cc(C)cc3c2C)CC1	5	-1	-2	2	-1
O=C1C2C3C=CC(C3=C3CCCCC3)C2C(=O)N1c1ccccc1 (stereo not drawn)	7	80*	2	2	9
CCOC(=O)/C=C/C(=O)Nc1cccc([N+](=O)[O-])c1	7	22	-3	4	44*
O=C1C(=O)N(CCCc2ccccc2)c2ccccc21	3	76*	-2	3	16
COC(=O)c1ccc(C2NC(=S)N(c3ccccc3)C(C)=C2C(=O)Nc2ccccc2OC)cc1 (stereo not drawn)	46*	-2	2	3	6
N#Cc1cccc(NC(=O)c2cc(C3CCCCN3S(=O)(=O)c3cccc4cccnc34)on2)c1 (stereo not drawn)	x	-8	-3	x	-1
CCCCn1c(OC(=S)N(CC)CC)cc(C)nc1=S	x	-7	-8	x	-3
Cc1cc2nc(-c3ccc(Cl)cc3)c(Cc3ccsc3)n2c(C)c1Br	x	5	14	x	-10
Oc1ccc(C[C@H]2CN([C@@H](Cc3cccc(O)c3)CN3CCC[C@@H]3CN3C(=S)NC[C@@H]3Cc3ccccc3)C(=S)N2CC2CCCCC2)cc1	x	25	-9	x	23*
COc1ccc(Cc2c(-c3cccc(Cl)c3)nc3c(C)cc(Br)cn23)c(C)c1	x	-4	5	x	4
O=C(/C=C/c1ccccc1Cl)c1ccc(O)cc1	8	-9	1	2	16
O=C(Nc1ccc(C(=O)N2CCCCC2)cc1)c1ccc([N+](=O)[O-])cc1	-6	-1	-8	1	-7
Cc1oc(-c2ccc(Cl)cc2)cc1C(=O)NC1CCN(Cc2ccccc2)CC1	-1	80*	-8	4	-1
Cc1nc(SCc2nc3c(C)cccc3[nH]2)c2oc3ccccc3c2n1	-6	6	5	2	-4
CCCN1C(=O)/C(=C/c2ccc(C)o2)SC1=Nc1ccc(OC)cc1	16	80*	4	5	5
C#CCOCCOCCOCCNc1nc(N2CCN(C(=O)CCCCCCCCCCNC(=O)Cn3cc(C[C@@H](C)O)nn3)CC2)nc(N2CCN(C(=O)CCCCCCCCCCNC(=O)[C@H](CO)n3cc(CCCSC)nn3)CC2)n1	8	-10	3	2	18
CCCCNc1cc(=O)n(C)c(=O)n1C	-1	3	15*	2	0
CC(C)CC(=O)/C=C/n1c(=S)oc2ccccc21	49*	2	-2	x	3
Cc1nn(C(=O)c2cccnc2)c(C)c1Sc1ccc(Br)cc1	3	59*	-3	-1	-12
COc1ccc(CCNC(=O)CCCCCNc2nc(=S)[nH]c3ccccc23)cc1OC	-12	0	-1	-1	-9
COc1ccc(Cc2c(-c3ccco3)nc3ccc(Br)cn23)c(C)c1	x	41	1	x	43*
COCCn1c(-c2ccc(OC)cc2)cnc1N	3	-2	-2	0	2
O=C1C(=O)c2cccnc2-c2ncccc21	x	105*	14	x	101*
Cc1ccc(OCC(=O)N/N=C\c2cccn2C)c([N+](=O)[O-])c1	-1	-2	2	-1	-1
